Screening results deposited in PubChem BioAssay by several laboratories.
LMP1 NFkB inh: inhibitors of Epstein-Barr LMP1-induced NF-kappaB reporter. inhibition, % at 12.5 µM. 350,000 tested, 0.69% active. LMP1-induced NF-kappaB luciferase reporter cells, luminescence; in the data active = inhibition above about 41%;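 note: 0% = neutral control wells and 100% = reference inhibitor control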
HIF-2a block: HIF-2a inhibition | 786-0 RCC cells HIF-2a reporter, luciferase luminescence, overnight | inhibition, % at 18.8 µM | 360,000 tested, 0.72% active;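 active = inhibition of the luminescence signal of 40% or more relative to plate controls, in a single-dose primary screen at 18.75 µM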
TROY signal inh: inhibitors of TROY-dependent NF-kB signaling; inhibition, % at 10 µM; Q293 LMP1-TROYcd NF-kB luciferase reporter, 4 h; 360,000 tested, 0.98% active; AID 1347056;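 active = compounds whose plate-normalised and pattern-corrected inhibition of the luciferase reporter signal at the single screening dose is 50% or more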
TRPM1 prom inh: MITF TRPM1 promoter inhibition in SK-MEL-5 cells; SK-MEL-5 TRPM1 promoter luciferase, 24 h; inhibition, % at 12.5 µM; 330,000 tested, 0.83% active;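 active = mean inhibition across replicates of 60% or more, whatever share of single replicates reaches that level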
TWEAK Fn14 block: blocks TWEAK-Fn14 interaction in a reporter cell assay | TWEAK-stimulated Fn14 reporter cells, luciferase luminescence, 8 h | inhibition, % at 10 µM | 360,000 tested, 2% active; in the data active = inhibition above about 50%
Peg3 prom inh: Peg3 promoter activity inhibition. 360,000 tested, 1.7% active. inhibition, % at 20 µM. HeLa PEG-Prom luciferase reporter, luminescence, overnight. AID 588405;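 active = inhibition of at least 50% at 20 µM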
Active calls of the source: *; ? = inconclusive; . = no result shown. Hits are enriched below; roughly 4% of the tested compounds scored in any of these assays.

SMILES	LMP1 NFkB inh	HIF-2a block	TROY signal inh	TRPM1 prom inh	TWEAK Fn14 block	Peg3 prom inh
CCCNC(=O)CN1C(=O)NC(c2ccccc2)(c2ccccc2)C1=O	-4	9	-13	11	15	-3
Cc1ccc2nc(-c3ccc(-c4ccccn4)s3)cn2c1	13	-286	-50	-29	-17	-291
Cc1cc2nc(-c3ccc[nH]c3=O)[nH]c2cc1C	-5	35	26	39	83*	40
O=c1[nH]cc(F)c(=O)n1C1OC(CO)C(O)C1O (stereo not given)	.	13	1	.	-7	.
Cc1occc(=O)c1OC(=O)Nc1ccc(Cl)c(Cl)c1	17	-94	36	-1	59*	-5
CC(=O)c1cccc(-c2ccnc3c2CC(C(=O)NCc2ccco2)O3)c1 (stereo not given)	.	11	25	.	14	-30
COc1cc(OC)c2c(-c3cccc(-c4ccc(O)cc4)c3)cc(=O)oc2c1	8	5	25	36	38	-2
O=[N+]([O-])c1ccc(N2CCN(Cc3cccc([N+](=O)[O-])c3)CC2)cc1	54*	12	-5	6	-7	7
CC(=O)Nc1ccc(S(=O)(=O)N(C)CC(=O)N/N=C/c2ccncc2)cc1	-7	11	9	-2	-17	16
O=c1[nH]c(C2CCN(S(=O)(=O)c3ccc4c(c3)OCCO4)CC2)nc2c1nnn2Cc1cccc(F)c1	-11	28	15	.	-14	22
O=C(O)c1cc(C(=O)O)cc(-c2ccc(/C=c3/sc4nc5ccccc5n4c3=O)o2)c1	-4	.	.	7	.	.
CCOC(=O)NNC(=O)CCn1c2c(c3ccccc31)CCCC2	14	24	47	-8	59*	10
c1ccc2[nH]c(-c3cscn3)nc2c1	-8	-213	-27	-60	-8	-182
COC1=C(c2ccccc2)C(=O)c2ccccc2C1=O	2	4	24	75*	11	10
O=C(O)CCS(=O)(=O)c1nc(-c2cccs2)cc(C(F)(F)F)n1	-1	5	11	3	9	12
CCN(CC)c1ccc2cc(C(C)=O)c(=O)oc2c1	-9	-119	-25	-9	-21	-90
ClCc1nc2ccccc2n1Cc1ccccc1	16	21	-6	53	-2	107*
O=C(/C(=C/O)N=Nc1ccccc1)c1ccc(Cl)cc1	-7	-81	-18	16	-9	33
Oc1c(C(Nc2ccccn2)c2ccccn2)ccc2cccnc12 (stereo not given)	32	-17	-15	71*	-69	54*
CCOc1ccc(C(=O)C(CN2CCOCC2)c2ccccc2)cc1 (stereo not given)	26	31	-3	50	39	82*
COC(=O)c1nn(-c2ccc3c(c2)OCO3)cc1O	-13	-222	-22	-50	29	-126
COc1cccc(/C=N/Nc2ncnc3c2ncn3Cc2ccccc2)c1O	78*	-39	7	59	10	25
COc1cc(NC(=O)COc2ccc(Cl)cc2)ccc1-c1cc2ccccc2oc1=O	-7	3	28	22	59*	31
Cc1cc(C(=O)N2CCN(c3ccc(C(F)(F)F)cn3)CC2)c(C)o1	13	8	16	7	-11	2
CCOC1=C2CN(S(=O)(=O)c3ccc(C)cc3)[C@@H](c3cccc4ccccc34)C[C@H]2[C@H]2C(=O)N(c3ccccc3)C(=O)[C@H]2C1	.	14	2	.	-13	8
SMILES	LMP1 NFkB inh	HIF-2a block	TROY signal inh	TRPM1 prom inh	TWEAK Fn14 block	Peg3 prom inh
Cc1ccc(C)c(CN2CCN(c3ncccn3)CC2)c1	12	13	6	4	1	4
C/C(=N\NC(=O)COc1ccccc1-c1ccccc1)c1ccccn1	41*	13	22	84*	-71	46
CC1Sc2ccc(C(=O)NCc3ccccn3)cc2NC1=O (stereo not given)	-9	-59	-10	10	1	-76
CC(=O)Nc1ccc(S(=O)(=O)NCCC(=O)OCc2nnc(-c3ccccc3)o2)cc1	-9	-14	17	-15	-4	-7
O=C(Nc1cccc(Cl)c1)c1ccc2c(=O)n3c(nc2c1)CCCCC3	-23	-187	53*	-47	41	-205
CCOc1ccccc1/C=N/n1c(C2CCCCC2)n[nH]c1=S	0	17	14	11	-17	17
Cc1ccc(-n2[nH]c(C)c(C=NC34CN5CN(CN(C5)C3)C4)c2=O)cc1C	-5	-9	-2	6	4	-14
Cc1ccc(C(=O)Nc2cccc(C(F)(F)F)c2)cc1Nc1ncnc2nc[nH]c12	44*	26	28	.	2	38
O=C1NN=C(CSc2n[nH]c(=S)s2)CS1	-5	6	-10	10	-6	3
CCCC(C)NC(C)C(=O)NC1CCCC1 (stereo not given)	66*	10	13	7	-5	-6
Cc1ccc(Cc2c(-c3ccccc3)nc3c(Cl)cc(C(F)(F)F)cn23)cc1	.	8	10	.	36	15
COCCCn1[nH]c2c3c(ccc2c1=O)C(=O)c1ccccc1C3=O	0	-82	-34	61*	-16	-39
C[C@H](CO)NC(=O)c1nc[nH]c1C(=O)N[C@H](C)c1ccccc1	9	12	-7	.	3	-2
CCN(c1cccc(C)c1)S(=O)(=O)c1ccc2c(c1)CCCN2C(C)=O	8	6	6	5	14	4
O=C(Nc1cccc(Cl)c1)c1ccc(F)c(S(=O)(=O)N2CCN(c3ccccn3)CC2)c1	12	-3	33	-1	59*	-67
CCN(CC)CCC(=O)N1C/C(=C/c2ccccc2)C(=O)/C(=C\c2ccccc2)C1	?	83*	63*	.	107*	94*
O=C(NC1CCCC1)C(C1CC1)n1c(-c2ccnc3ccccc23)nc2ccccc21 (stereo not given)	.	10	.	.	.	.
O=C(Nc1cccc2ccccc12)NC1Cc2ccccc2C1	-5	-42	57*	-12	89*	-27
O=C(NCCc1cn2ccccc2n1)c1cc(COc2ccc3ncccc3c2)on1	12	-14	41	27	66*	13
CC(C)(C)c1ccc(OCCOc2ccc(C(C)(C)C)cc2NC=O)c(NC=O)c1	9	24	51*	6	26	20
CC(=O)NC(c1ccc(F)c(F)c1)c1nc(-c2cccc(F)c2)cs1 (stereo not given)	.	-28	-22	.	-14	-10
CCN(CC)S(=O)(=O)c1ccc2oc(C(=O)NCC3COc4ccccc4O3)c(C)c2c1 (stereo not given)	15	18	36	16	56*	28
